# The list is not random: actives were taken first. Their share in the collection is about 4.4%.
# PfHsp90 yeast 2 – growth inhibition of yeast expressing Plasmodium Hsp90; S. cerevisiae expressing PfHsp90, BacTiter-Glo ATP, 48 h; yeast lacking PDR1 and PDR3 efflux regulators; inhibition, % at 9.4 µM; hit rate 0.32% among 310,000; AID 504621;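 active means every replicate shows inhibition above about 80%, whatever the replicate mean, limit read from the data; inconclusive means mean inhibition reaches the set limit but some replicate falls short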;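 further: 0% = DMSO neutral controls and 100% = 20 µM radicicol positive controls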
# tim23-1 inh – inhibits growth of tim23-1 mutant yeast. AID 463212. hit rate 1.3% among 330,000. inhibition, % at 20 µM. S. cerevisiae tim23-1 growth, BacTiter-Glo luminescence, 24 h;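 active means growth inhibition of the mutant yeast at or above 50%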;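 further: temperature-sensitive mutant grown at 25 °C; plate controls were DMSO-treated mutant yeast for no effect and medium wells lacking yeast for full effect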
# SKKanGAS inh – inhibitors of SKKanGAS S. pyogenes growth in kanamycin (SK-promoter or general growth effect); BacTiter-Glo, 6 h; inhibition, % at 7.5 µM; hit rate 1.3% among 300,000; AID 1662;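 active means mean replicate score, as percent of positive control median, at least 50; inconclusive means mean below 50 but one replicate at or above 50; inactive means mean and every replicate below 50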;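 further: strain carries kanamycin resistance gene driven by streptokinase promoter and grows in 40 µg/ml kanamycin; loss of luminescence reflects streptokinase promoter inhibition or plain growth inhibition; 0% = median of DMSO wells and 100% = positive control at its reference dose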
# tim10-1 inh – growth inhibitors of tim10-1 mutant yeast; S. cerevisiae tim10-1 ts strain growth, BacTiter-Glo, 24 h; inhibition, % at 20 µM; hit rate 2.2% among 330,000;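 active means inhibition of at least 40%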;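 further: mutant grown at 25 °C; 0% = DMSO wells with yeast and 100% = wells holding no yeast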
# TIM10 inh – TIM10 yeast growth inhibition; hit rate 1.4% among 330,000; AID 463195; inhibition, % at 10 µM; S. cerevisiae TIM10 strain growth, BacTiter-Glo luminescence, 24 h;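 active means inhibition of 40% or more at the single tested concentration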;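 further: wild-type TIM10 isogenic control strain grown at permissive 25 °C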
# tim10-1 conf – tim10-1 yeast growth inhibition, confirmed | shares compounds with tim10-1 inh | S. cerevisiae tim10-1 ts strain growth, BacTiter-Glo, 24 h | inhibition, % at 20 µM | hit rate 56% among 7,400 | AID 463213;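 active means inhibition of yeast growth at or above a set limit in either of two repeat tests at 20 µM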;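 further: tim10-1 mutant grown at permissive 25 °C to find synthetic lethal compounds; 0% = DMSO yeast wells and 100% = medium wells without yeast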
# tim10 confirm – confirmation of TIM10 yeast growth inhibitors | shares compounds with TIM10 inh | S. cerevisiae tim10 strain growth, BacTiter-Glo luminescence, 24 h | inhibition, % at 10 µM | hit rate 63% among 4,600;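 active means inhibition of yeast growth at or above a set limit in either of two replicates at 10 µM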;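 further: this counterscreen used the strain with wild-type TIM10; 0% = yeast with DMSO and 100% = medium wells lacking yeast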
# tim23-1 conf – tim23-1 yeast growth inhibition, confirmed. shares compounds with tim23-1 inh. AID 463218. hit rate 83% among 4,400. S. cerevisiae tim23-1 growth, BacTiter-Glo luminescence, 24 h. inhibition, % at 20 µM;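 active means inhibition above about 39% in either of two replicate wells at 20 µM, limit read from the data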;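 further: temperature-sensitive tim23-1 mutant grown at 25 °C; 0% = DMSO wells with yeast and 100% = medium wells without yeast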
# Numbers without * were called inactive; ? = inconclusive; . = no result shown.
SMILES,PfHsp90 yeast 2,tim23-1 inh,SKKanGAS inh,tim10-1 inh,TIM10 inh,tim10-1 conf,tim10 confirm,tim23-1 conf
O=C(O)CCSc1ccc([N+](=O)[O-])cc1[N+](=O)[O-],27,51*,?,44*,7,30*,.,53*
CCN1C(=O)/C(=C\N(C(C)=O)c2ccccc2)OC1=S,-8,70*,-3,49*,61*,57*,58*,57*
N/C(=N\OC(=O)c1ccccc1)c1ccncc1,2,4,-4,-8,4,.,.,.
COc1ccc(C(=O)/C=C/c2ccc(O)cc2)c2c1CC(O)C(C)(C)O2 (stereo not drawn),12,17,.,1,5,.,.,.
CN1CCN(C(=O)c2cc(COc3c(F)cccc3F)on2)CC1c1ccccc1 (stereo not drawn),110*,63*,4,42*,52*,21,53*,50*
CN1CCN(S(=O)(=O)c2ccc(SCCOc3ccccc3)nc2)CC1,.,57*,1,48*,49*,52*,49*,46*
O=C(CC1SC(=O)NC1=O)Oc1ccc(/C=N/NC(=O)c2ccccc2O)cc1 (stereo not drawn),-5,4,9,5,-14,.,.,.
Cc1[nH]n(-c2ccccc2)c(=O)c1Sc1ccc(Cl)cc1,-8,21,-1,13,19,.,.,.
Cc1cccnc1Nc1nc(-c2ccc(O)cc2O)cs1,-20,88*,13,44*,31,28,.,52*
COc1cc(OC)cc(C(=O)NNC(=O)CCc2nc3ccccc3c(=O)[nH]2)c1,-6,-15,.,-9,8,.,.,.
COc1cccc(N2CCN(S(=O)(=O)c3ccc4c(c3)NC(=O)CS4)CC2)c1,-25,1,9,2,-2,.,.,.
O=C(CSc1n[nH]c(-c2cccs2)n1)N1CCCC1,-12,-9,.,-14,-1,.,.,.
CC1CCCCC1NC(=S)Nc1ccc(SC(F)F)cc1 (stereo not drawn),.,53*,42,66*,70*,65*,64*,39
N/C(=N\OC(=O)C1CCCCC1)c1cccc(Br)c1,24,75*,10,67*,74*,62*,58*,81*
Cc1ccccc1OCCCN1C(=O)C(=O)c2cccc(C)c21,0,74*,-1,54*,26,39*,.,27
CC(=O)NNC(=O)c1[nH]c2ccc(Br)cc2c1-c1ccccc1,2,11,-2,19,13,.,.,.
Cc1nn(CSc2c(F)c(F)c(F)c(F)c2F)c(C)c1[N+](=O)[O-],-1,-10,.,3,-21,.,.,.
CC1C/C(=N/NC(=O)c2ccc(CSc3nc4ccccc4[nH]3)cc2)CC(C)(C)C1 (stereo not drawn),31,18,10,5,11,.,.,.
CCN=C1S/C(=C\c2ccc(O)c(OCC)c2)C(=O)N1CC,7,17,3,7,-6,.,.,.
O=C(COC(=O)CCN1C(=O)/C(=C\C=C\c2ccccc2)SC1=S)Nc1ccc(Br)cc1,0,54*,3,49*,43*,40*,51*,74*
Clc1cnc(N/N=C/c2cccs2)c(Cl)c1,4,-5,-2,-4,-14,.,.,.
NC(=O)c1ccccc1NC(=O)c1ccccc1Cl,9,-6,-3,-5,3,.,.,.
COc1cc(Br)cc(CNc2ccc(F)c([N+](=O)[O-])c2)c1O,-18,54*,3,55*,44*,33*,40*,56*
CC(C)(C)CC(C)(C)NC(=O)CSCC(=O)Nc1ccc2ccccc2c1,12,67*,6,64*,35,35*,.,52*
COc1ccccc1OCCCOc1ccc(/C=C2\SC(=O)NC2=O)cc1OC,-1,11,37,5,11,.,.,.
SMILES,PfHsp90 yeast 2,tim23-1 inh,SKKanGAS inh,tim10-1 inh,TIM10 inh,tim10-1 conf,tim10 confirm,tim23-1 conf
CC(C)(C)c1ccc(S(=O)(=O)N2CCN(CCC#N)CC2)cc1,.,51*,0,50*,17,27,.,37
Clc1cccc(/C(Cc2nc3ccccc3[nH]2)=N\Nc2ccccc2)c1,8,59*,93*,46*,65*,30,5,22
CCCCc1ccc(/C=C2\C(=O)c3ccccc3C(O)=C2C(=O)OCC)cc1,.,50*,109*,64*,47*,55*,47*,59*
Cc1ccccc1C(=O)Oc1ccc2ccc(O)cc2c1,-25,51*,2,49*,34,46*,.,49*
O=C(CCl)N1c2ccccc2OCC1c1ccccc1 (stereo not drawn),-34,46,3,39,28,.,.,.
O=C(Nc1cccnc1)c1ccccc1NS(=O)(=O)c1ccc(F)cc1,.,19,3,32,20,.,.,.
C=CC[C@@H](CC(=O)NCCO)C(=O)N[C@@H](COC(=O)[C@@H](CC=C)CC(=O)OC(C)(C)C)Cc1c[nH]c2ccccc12,30,6,.,8,1,.,.,.
O=C(C/C=N/OCc1ccc(Cl)cc1Cl)c1ccccc1,-1,7,1,20,15,.,.,.
O=C(Nc1nnc(S(=O)(=O)N2CCCCCC2)s1)c1ccccc1F,1,56*,13,47*,31,32*,.,55*
Cc1nn2c(NCc3ccccn3)cc(C(C)(C)C)nc2c1-c1ccccc1,120*,58*,97*,62*,56*,37*,72*,62*
Cc1cc(O)c(C(=O)/C=C/c2ccc(Cl)cc2)c(=O)o1,4,53*,20,47*,33,40*,.,52*
Cc1cccc(-c2cc3nc4c(c(NCc5ccco5)n3n2)CCCC4)c1,10,54*,15,53*,27,34*,.,56*
COc1cc(/C=N/NC(=S)NC2CC3CC2C2C=CCC32)ccc1O (stereo not drawn),-12,75*,-5,53*,-8,42*,.,62*
CCCn1nc([N+](=O)[O-])c(C(C#N)c2nc3ccccc3s2)c(Cl)c1=O (stereo not drawn),-15,72*,4,73*,68*,62*,88*,34
CCCC(=O)N1CCN(c2nnc(-c3ccccc3)c3ccccc23)CC1,11,-14,-5,-30,-33,.,.,.
COc1cc(-c2nnc(NC(=O)c3ccc(S(=O)(=O)N4CCOCC4)cc3)o2)cc(OC)c1OC,.,7,10,23,9,.,.,.
COc1cccc2oc3ccc(C#Cc4ccccn4)cc3c(=O)c12,38,75*,18,41*,56*,53*,38*,70*
CCCCCCCCCCC[N+](C)(C)CC/C=C1/c2ccccc2Sc2ccc(Cl)cc21,107*,89*,90*,98*,82*,97*,82*,94*

# From PubChem
